# Assay outcomes as filed in PubChem.
# This is a sample that favours compounds with a hit; in the whole collection about 9.6% have one here.
# Insulin prom inh = TRM-6 insulin promoter activity inhibition; TRM-6 cells (human fetal islet line), insulin promoter-eGFP reporter, imaging; reporter expression induced with tamoxifen; inhibition, % at 2 µM; actives 0.9% (n = 130,000); AID 1273;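 active = inhibition above the mean plus 3 SD, with well images judged a real hit on visual review, cut at about 60% in these data, passing the limit was not always enough; inconclusive = inhibition over the cutoff but images rejected on review; inactive = inhibition not above the cutoff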
# bCat KO growth = beta-catenin-lacking colon tumor cell growth suppression. AID 818. HCT116 beta-catenin knockout viability, CellTiter-Glo, 60 h; active compounds read low. viability, % at 10 µM. actives 1.5% (n = 140,000);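 active = viability at or under a set limit, the compound median less 4 SD, cut at about 6% in these data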;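 also: 0% = Hyamine 1622 control at 20 µM and 100% = untreated cell control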
# Autophagy HCS = modulators of autophagy. MEF GFP-LC3 puncta imaging; test concentration mostly 10 µM. calls only at 10 µM (by protocol). actives 0.98% (n = 190,000). AID 463193;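 active = percentage of spot-positive cells more than 3 SD above its plate mean, without a fluorescence outlier flag or 80% toxicity; inconclusive = no clear call, values can overlap the other calls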;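 also: spot-positive cell cutoff set from DMSO-treated cells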
# PTEN del growth = growth suppressors of cells with PTEN tumor suppressor deletion | HCT116 PTEN-null viability, CellTiter-Glo, 60 h; active compounds read low | viability, % at 10 µM | actives 1.2% (n = 140,000) | AID 827;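 active = viability at or below a set limit, 4 SD under the median of all tested compounds, cut at about 3.7% in these data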;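 also: PTEN knockout HCT116 line with beta catenin targeted HCT116 as companion control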
# Insulin prom up = MIN6 insulin promoter up-regulation | MIN6 insulin promoter-GFP reporter, high-content imaging; active compounds read high | z-score at 5 µM | actives 0.3% (n = 190,000) | AID 1625;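 active = z-score above 3 at 5 µM with at least 500 cells counted in the well; inconclusive = wells under 500 cells, flagged as cytotoxic or low count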
# L major viab = inhibitors of Leishmania major promastigote growth; Leishmania major promastigotes, resazurin fluorescence viability; inhibition, % at 10 µM; actives 9% (n = 200,000); AID 1063; in the data active = inhibition above about 50%;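 also: promastigotes grown with compound for 44 hours at 28 °C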
# The depositor's hits bear a star; i = inactive; u = inconclusive; x = not tested or not shown; + = active, no number.
SMILES,Insulin prom inh,bCat KO growth,Autophagy HCS,PTEN del growth,Insulin prom up,L major viab
O=C(N/N=C/c1ccccc1Cl)c1n[nH]c2c1CCCC2,-22,51,i,52,-0.1,89*
COc1ccc(C(=O)C2CCCN(C(=O)c3ccccc3C(C)=O)C2)cc1F (configuration not stated),x,x,i,x,-0.39,0
CN(C)c1ccc(N/C=C/C(=O)c2ccccc2)cc1,-13,52,i,55,1.5,100*
O=C(NCCOc1ccccc1)c1cc(C(=O)NCCOc2ccccc2)cc([N+](=O)[O-])c1,17,62,i,59,-1.4,98*
Cc1ccccc1NC(=O)N1CCCC(c2nc(-c3ccc(C(C)C)cc3)no2)C1 (configuration not stated),x,105,i,101,-2.8,85*
COc1cc(CNn2nnnc2N)cc(Br)c1OCc1c(Cl)cccc1Cl,-3,71,i,75,x,94*
Cc1ccc2cc(CN(Cc3nnnn3C3CCCCC3)CC3CCCO3)c(=O)[nH]c2c1 (configuration not stated),-17,88,i,84,-0.97,94*
OCCC1CN(C/C(Cl)=C/c2ccccc2)CCN1C1CCCC1 (configuration not stated),x,x,+,x,-0.47,89*
O=C(O)CSc1nc2c(c(C(F)(F)F)n1)CCCC2,-8,x,i,x,0.4,-9
CC(C)(C)C(=O)Nc1ccc(F)cc1[N+](=O)[O-],x,x,x,x,0.53,x
COc1cccc(C2=NO[C@@H]3C(=O)N(Cc4ccccc4)C(=O)[C@H]23)c1OC,20,95,i,105,x,-1
COC(=O)c1cc(Br)ccc1-c1ccc(/C=N/n2nnnc2N)o1,31,80,i,85,-2.3,-4
CC(C)(C)C(=O)N1CCc2cc(-c3csc(N)n3)ccc21,-25,93,i,86,0.07,59*
CCNc1nc(N)nc(-c2cc(Cl)ccc2O)n1,62*,5.2*,i,7,-0.87,18
O=C(NC(N1CCOCC1)C(Cl)(Cl)Cl)c1cc([N+](=O)[O-])cc([N+](=O)[O-])c1 (configuration not stated),-43,x,i,x,0.28,91*
COc1cc(/C=C/C(=O)OCC(=O)N2CC3(C)CC2CC(C)(C)C3)ccc1O (configuration not stated),23,76,i,80,0.19,15
COc1cccc(C2CC(c3ccc(NS(C)(=O)=O)cc3)=NN2C(=O)c2ccccc2)c1OC (configuration not stated),0,x,i,x,x,16
CC(O/N=C/c1ccccc1OC(F)F)C(=O)Nc1cccc(S(=O)(=O)N2CCOCC2)c1 (configuration not stated),14,92,i,90,x,51*
CC1(c2ccccc2Cl)NC(=O)N(CC(=O)NCCC2=CCCCC2)C1=O (configuration not stated),x,x,i,x,-0.84,-6
COc1ccc(NC(=S)N2CCCN(Cc3cc(C)ccc3C)C2)cc1,10,x,i,x,0.9,55*
Cc1c(Br)cc(C(=O)NCCCN2CCOCC2)c(C)c1C,-20,95,i,100,0.17,61*
COc1ccc(CNCc2cc3c(C(C)(C)C)nn(-c4ccccc4)c3[nH]c2=O)cc1,-25,0.5*,i,0.6*,0.86,17
COC(=O)c1nc(-c2ccc(C)cc2)oc1N(C)C,x,78,i,76,-0.31,-1
COc1ccc(N2CCN(Cc3nc(N)nc(Nc4ccc(C)c(Cl)c4)n3)CC2)cc1,x,0.8*,i,1.4*,-4.6,44
CNC(=O)c1ccsc1NC(=O)c1ccc2c(c1)CCCC2,76*,67,i,68,-2.2,21
SMILES,Insulin prom inh,bCat KO growth,Autophagy HCS,PTEN del growth,Insulin prom up,L major viab
O=[N+]([O-])c1nn(-c2ccc3c(c2)OCCO3)n(O)c1=NC1CCCC1,x,85,i,75,1.6,18
c1ccc(-c2ccccc2-c2nc(-c3ccncc3)no2)cc1,79*,98,i,90,0.14,15
COc1ccc(CC2(CO)CCN(Cc3cc4ccccc4o3)CC2)cc1,x,x,i,x,0.99,79*
COCCOC(=O)c1[nH]c2c(c1C)C(=O)CC(c1cc(OC)ccc1OC)C2 (configuration not stated),57,40,i,31,-0.4,-7
COc1cc(NC(=O)CSc2nc(C)c(C)c(C)n2)c(C)cc1[N+](=O)[O-],x,91,i,82,-0.28,26
O=C(Nc1ccc(F)cc1)c1nn(-c2ccccc2)c(=O)cc1Cl,-30,x,i,x,-2.2,98*
Cc1ccc(C(=O)N2CC3(C(C)C)CN(C(=O)c4ccc(C)cc4)CC(C(C)C)(C2)C3=O)cc1,18,94,i,86,x,95*
CCOC(=O)N1CCC(NCCNC(=O)c2ccc(Cl)cc2)CC1,-29,81,i,97,0.32,91*
CCOC(=O)N[C@H](Cc1c[nH]c2ccccc12)C(=O)NC1CC1,x,x,x,x,-0.02,x
CCOP(=O)(OCC)C(NC(=O)Nc1ccc(Cl)c(Cl)c1)c1ccccc1 (configuration not stated),18,81,i,66,x,15
O=C(c1cc(S(=O)(=O)N2CCOCC2)c(Cl)cc1Cl)N1CCCCC1CO (configuration not stated),x,x,x,x,0.11,x
Cc1ccc(-n2nc(C)c(NC(=O)CCl)c2C)cc1C,-479,7,i,6,u,56*
Cc1cc(N2CCN(C)CC2)nc2ccc(NC(=S)N3CCN(c4ccccn4)CC3)cc12,x,x,i,x,-0.48,95*
COc1ccc(-c2[nH]ncc2/C=N/NC(=O)c2ccc(Br)cc2)c(OC)c1,24,84,i,91,0.06,-7
Cc1cc(N/N=C/c2c(O)ccc3ccccc23)nc(-c2ccccc2O)n1,18,2.9*,i,4,-0.52,97*
CC(=O)Nc1ccc(S(=O)(=O)NC2=C(N3CCN(Cc4ccccc4)CC3)C(=O)c3ccccc3C2=O)cc1,-3,55,i,64,x,99*
CCCCN(C)C(=O)CCC(=O)Nc1ccc2nc(N3CCN(C)CC3)cc(C)c2c1,x,x,i,x,0.32,5
COc1ccc(/C=C/C(=O)NC(=S)NNC(=O)c2ccco2)cc1,37,36,i,43,0.04,99*
COc1ccc(NC(=O)c2cccs2)cc1,-225,78,i,74,0.51,2
CC(=O)Nc1cc(OC(C)=O)c2nonc2c1OC(C)=O,i,x,i,x,-0.18,101*
Cc1ccccc1CN1CCN(S(C)(=O)=O)CC1,-444,93,i,93,-0.27,5
O=C(Nc1nccs1)c1cc(-c2ccccc2)nn1-c1ccccc1,22,95,i,101,0.12,29
O=C(O)CCc1ccc(-c2ccccc2)n1CC1CCCO1 (configuration not stated),62,91,i,97,x,20
O=C(O)c1ccc(CNCc2ccc(F)cc2)cc1,x,x,i,x,0.98,-5
CCOc1ccc(NC(=O)CN(C)CC(=O)Nc2ccccc2C#N)cc1OCC,x,91,i,94,-0.56,-2
CC(=O)Nc1cc(C(=O)NCc2ccco2)ccc1Sc1ccc(C)cc1,31,92,i,90,0.17,75*
